Laboratory results taken from PubChem BioAssay AID1159580 (chemical genetic matrix, 2015).
Among all 5,500 compounds or so, about 2,000 (36%) were called active. Another 18% or so got no clear call; they are omitted. No stated cut-off is given here; in the data, active means normalized growth mostly below about 0.91 (no sharp cut-off); inconclusive means no clear call, values can overlap the other calls; inactive means mostly above about 0.92. The list shows a part of the results.

Experiment: chemical genetic growth profiling, strain panel (AID 1159580);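 further: tested at 20 µM; growth read once vehicle control cultures reached saturation at 30 °C; 1 = growth at the plate median or of vehicle wells; lower values mean less growth of the strain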
Details: S. cerevisiae deletion strains, growth OD

Measured: normalized growth

COc1cc(OC)c(/C=C2/C(=O)Nc3ccccc32)c(OC)c1
inactive: locus YAL013W, strain DEP1, hits give low values 1.01 | locus YAL040C, strain CLN3, hits give low values 0.983 | locus YCL061C, strain MRC1 (second series), hits give low values 1.01 | locus YDR150W, strain NUM1, hits give low values 1.01 | locus YDR363W, strain ESC2, hits give low values 0.984 | locus YER002W, strain NOP16, hits give low values 1.02 | locus YJR075W, strain HOC1, hits give low values 1.01 | locus YMR307W, strain GAS1, hits give low values 1.01 | locus YNL153C, strain GIM3, hits give low values 0.914 | locus YNL175C, strain NOP13, hits give low values 0.972 | locus YNL197C, strain WHI3, hits give low values 0.979 | locus YNL224C, strain SQS1, hits give low values 0.996 | locus YNL322C, strain KRE1, hits give low values 1 | locus YOR083W, strain WHI5 (second series), hits give low values 0.967

COc1ccc(/C=C2/C(=O)Nc3ccccc32)cc1
inactive: locus YBR136W, strain MEC1, hits give low values 0.894 | locus YBR160W, strain CDC28, hits give low values 0.899 | locus YDL028C, strain MPS1, hits give low values 0.896 | locus YDL214C, strain PRR2, hits give low values 0.84 | locus YDR054C, strain cdc34, hits give low values 0.917 | locus YDR477W, strain SNF1, hits give low values 0.762 | locus YER123W, strain YCK3, hits give low values 0.858 | locus YER133W, strain GLC7, hits give low values 0.777 | locus YFL029C, strain CAK1, hits give low values 0.879 | locus YFR019W, strain FAB1, hits give low values 0.887 | locus YGR040W, strain KSS1, hits give low values 0.776 | locus YGR052W, strain FMP48, hits give low values 0.836 | locus YGR092W, strain DBF2, hits give low values 0.733 | locus YHR079C, strain IRE1, hits give low values 0.686 | locus YHR082C, strain KSP1, hits give low values 0.827 | locus YHR205W, strain SCH9, hits give low values 0.577 | locus YJL095W, strain BCK1, hits give low values 0.774 | locus YJL128C, strain PBS2, hits give low values 0.839 | locus YJL157C, strain FAR1, hits give low values 0.83 | locus YJR066W, strain TOR1 (second series), hits give low values 0.692 | locus YJR066W, strain TOR1, hits give low values 0.729 | locus YKL048C, strain ELM1, hits give low values 0.887 | locus YKL067W, strain YNK1, hits give low values 0.89 | locus YKL101W, strain HSL1, hits give low values 0.906 | locus YKL203C, strain TOR2, hits give low values 0.859 | locus YLR133W, strain CKI1, hits give low values 0.845 | locus YML070W, strain DAK1, hits give low values 0.859 | locus YMR205C, strain PFK2 (second series), hits give low values 0.866 | locus YNL020C, strain ARK1, hits give low values 0.841 | locus YNL183C, strain NPR1, hits give low values 0.821 | locus YNL222W, strain SSU72, hits give low values 0.894 | locus YNL307C, strain MCK1 (second series), hits give low values 0.873 | locus YOL136C, strain PFK27, hits give low values 0.825 | locus YOR061W, strain CKA2, hits give low values 0.861 | locus YOR119C, strain RIO1, hits give low values 0.899 | locus YOR231W, strain MKK1, hits give low values 0.877 | locus YPL031C, strain PHO85, hits give low values 0.748 | locus YPL153C, strain RAD53, hits give low values 0.788 | locus YPL204W, strain HRR25, hits give low values 0.708 | locus YPR025C, strain CCL1, hits give low values 0.912 | locus YPR111W, strain DBF20, hits give low values 0.89
active: locus YAR019C, strain CDC15, hits give low values 0.877 | locus YBL105C, strain PKC1, hits give low values 0.884 | locus YBR135W, strain CKS1, hits give low values 0.89 | locus YDL017W, strain CDC7, hits give low values 0.893 | locus YDL101C, strain DUN1, hits give low values 0.909 | locus YDL108W, strain KIN28, hits give low values 0.892 | locus YDL132W, strain cdc53, hits give low values 0.873 | locus YDR052C, strain DBF4, hits give low values 0.898 | locus YDR226W, strain ADK1, hits give low values 0.867 | locus YFL009W, strain cdc4, hits give low values 0.868 | locus YFR003C, strain YPI1, hits give low values 0.885 | locus YFR028C, strain CDC14, hits give low values 0.871 | locus YHR030C, strain SLT2, hits give low values 0.667 | locus YIL147C, strain SLN1, hits give low values 0.892 | locus YJR016C, strain ILV3, hits give low values 0.878 | locus YKL193C, strain SDS22, hits give low values 0.877 | locus YLR113W, strain HOG1, hits give low values 0.758 | locus YLR403W, strain SFP1, hits give low values 0.652 | locus YMR001C, strain CDC5, hits give low values 0.88 | locus YMR277W, strain FCP1, hits give low values 0.867 | locus YNL006W, strain LST8, hits give low values 0.895 | locus YNL161W, strain CBK1, hits give low values 0.874 | locus YNL207W, strain RIO2, hits give low values 0.866 | locus YOL078W, strain AVO1, hits give low values 0.879 | locus YOR329C, strain SCD5, hits give low values 0.891 | locus YPL209C, strain IPL1, hits give low values 0.894 | locus YPL256C, strain CLN2, hits give low values 0.691 | locus YPR106W, strain ISR1, hits give low values 0.892 | strain NNK1, hits give low values 0.866 | strain TSCII, hits give low values 0.863
